This note sets out measurements from PubChem BioAssay (EPA / NIEHS).

Active and inactive are the calls of the source. The calls were made as follows: active = hit-call score of the fitted dose curve at least 0.9, where 1 is the maximum; inactive = score below 0.9.

The experiment in a line: ATG_AP_2_CIS: Attagene CIS-FACTORIAL HepG2 Assay for human Activator Protein 2 (AP-2) (AID 2282932). To be noted: HepG2 AP-2 cis-reporter, Attagene transcription factor profiling; actives raise or lower the signal. How it is done: ATG_CIS is a cell-based, multiplexed-readout assay that uses HepG2, a human liver cell line, with measurements taken at 24 hours after chemical dosing in a 24-well plate.ATG_AP_2_CIS is one of 52 assay component(s) measured or calculated from the ATG_CIS assay. It is designed to make measurements of mRNA induction, a form of inducible reporter, as detected with fluorescence intensity signals by Reverse transcription polymerase chain reaction (RT-PCR) and Capillary electrophoresis technology.Data from the assay component ATG_AP_2_CIS was analyzed into 1 assay endpoint. This assay endpoint, ATG_AP_2_CIS, was analyzed with bidirectional fitting relative to DMSO as the negative control and baseline of activity. Using a type of inducible reporter, measures of mRNA for gain or loss-of-signal activity can be used to understand the reporter gene at the transcription factor-level as they relate to the gene TFAP2A and TFAP2B and TFAP2D. Furthermore, this assay endpoint can be referred to as a primary readout, because this assay has produced multiple assay endpoints where this one serves a reporter gene function. To generalize the intended target to other relatable targets, this assay endpoint is annotated to the dna binding intended target family, where the subfamily is basic helix-turn-helix leucine zipper.
Human liver HepG2 cells are transiently transfected with multiple reporter transcription units (MRTUs) in 6-well plates using FuGene 6 reagent (Roche; 3 ml FuGene/1 mg DNA). The MRTU constructs are regulated by a cis-regulating element (promoter). […] A major difference between the CIS and TRANS system is that in CIS activities of endogenous TFs are measured, whereas the TRANS assay evaluates changes in activities of exogenous, chimeric NR-Gal4 proteins. […] At the end of 24 hour incubation, total RNA was isolated using TriZol reagent (Invitrogen). The isolated RNA is then reverse-transcribed using oligo(dT) primer and Mo-MLV reverse transcriptase (Invitrogen) with DNAse I (Ambion) treatment for 30 min. The one-tenth of the produced cDNA was amplified by PCR using Taq DNA polymerase (Invitrogen) and two reporter sequence-specific primers. The PCR products were fluorescently labeled by primer extension with 6-arboxyfluorescein (6-FAM) 5'-labeled reporter sequence-specific primer (2 min at 95 C, 20 s at 68 C and 10 min at 72 C) and these products were digested with 5U of HpaI (New England Biolabs) for 2h at 37 C. The fragments were purified using Qiaquick PCR columns (Qiagen), analyzed on an ABI 3130xL genetic analyzer (Applied Biosystems) with peak positions identified by using a set of X-rhodamine (ROX)-labeled MapMarker1000 molecular weight standards (BioVentures). The raw capillary electrophoresis data was processed using Attagraph software (Attagene).
As usually defined, the AC50 is the concentration giving half of the maximal activity seen. With `C=CCOC(=O)/C=C\C(=O)OCC=C`, the AC50 was 21.7 µM (active).

Turning to `CC(C)(C)C1CCC(O)CC1` (stereo not given), the result was inactive.

In the case of `C1COCO1`, the result was inactive.

Consider `C[N+](C)(C)CCO`, for which the compound was classed as inactive.

For `CC(C)(C)c1cccc(O)c1`, the outcome was inactive.

Consider `CCCCCCCCCCCCS`, for which the outcome was inactive.

As for `CCCCC(CC)COCCO` (stereo not given), the call was inactive.

In the case of `c1coc(CNc2ncnc3nc[nH]c23)c1`, the compound was classed as inactive.

Turning to `CC1=CCC(=C(C)C)CC1`, the call was inactive.

Regarding `C=CC(=O)OCC(CO)(COC(=O)C=C)COC(=O)C=C`, the AC50 was 27.8 µM (active).

In the case of `C[C@H](CCC(=O)O)[C@H]1CC[C@H]2[C@@H]3CC[C@@H]4C[C@H](O)CC[C@]4(C)[C@H]3CC[C@]12C`, the AC50 is 168 µM (active).

With `CCCO`, the compound was called inactive.

Take `CC1=CCC(C(C)C)=CC1`: the compound was called inactive.

On to `CC(O)COCC(C)O` (stereo not given), for which the result was inactive.

In the case of `CCCCCCCCOC(C)=O`, the call was inactive.

Turning to `CN(C)C(=O)Nc1ccccc1`, the compound was classed as inactive.

Regarding `c1ccc(OCCOc2ccccc2)cc1`, the result was inactive.

Regarding `CN1CCc2cccc3c2[C@H]1Cc1ccc(O)c(O)c1-3`, the compound was classed as inactive.

Take `Nc1ccc(O)c(N)c1`: the compound was called inactive.

For `CCCCCCCCCCCCOC(C)=O`, the outcome was inactive.

Take `C=C(C)C(=O)OCCC[Si](OC)(OC)OC`: the compound was classed as inactive.

As to `CC=CC(=O)C1=C(C)C=CCC1(C)C`, the result was inactive.

For `O=C(C=Cc1ccccc1)OCCCc1ccccc1`, the result was inactive.

Regarding `Nc1ccc(N)c([N+](=O)[O-])c1`, the call was inactive.

For the compound `CC(CO)c1ccccc1` (stereo not given), the compound was called inactive.

Take `CCCCCCCCCCCCCC(=O)OCC`: the result was inactive.

On to `CCCCCCCCCCCCOCCOS(=O)(=O)O`, for which the compound was called inactive.

Regarding `C/C=C(\C)C(=O)OC/C=C(\C)CCC=C(C)C`, the compound was called inactive.

For `CCCCCCCCCC(=O)OCC`, the compound was classed as inactive.

With `Nc1ccn([C@H]2CC[C@@H](CO)O2)c(=O)n1`, the outcome was inactive.

Take `OCCCO`: the result was inactive.

As to `CCCCCCCCCO`, the result was inactive.

Regarding `CC(=O)CCc1ccc(O)cc1`, the outcome was inactive.

As for `CC(C)Cc1ccccc1`, the compound was classed as inactive.

As to `COc1ccc(OC)cc1`, the compound was classed as inactive.

Turning to `Cc1cccc(O)c1`, the call was inactive.

Take `CCCCC1CCCCC(=O)O1` (stereo not given): the compound was called inactive.

On to `C=CCOCC(O)CO` (stereo not given), for which the outcome was inactive.

`COC(=O)C(C)Oc1ccc(Oc2ncc(C(F)(F)F)cc2Cl)cc1` (stereo not given): the call was inactive.

In the case of `NC(=O)c1c(Cl)cccc1Cl`, the outcome was inactive.
